Laboratory results as given in PubChem BioAssay (NCATS).
Results filed as inconclusive are left out. A call without a number means that no potency is given here. Calls of active or inactive are those of the source. Calls come from the whole dose curve; as a rule, active = well fitted cell-killing curve with a large enough effect; inconclusive = small, poorly fitted or top-dose-only effect, or effect the other way; inactive = flat fitted curve, though single readings scatter.
Potency is the fitted concentration of half-maximal effect.

What follows are molecules tested on C33A (assay: Primary qHTS to identify gynecologic anti-cancer compounds using libraries of approved drugs and bioactive compounds (AID 1345084; note: nearly all actives have a fitted effect of over 55% in size)). Conditions: Gynecologic cancer cell panel viability, ATPlite luminescence, 48 h; series mostly up to 57.5 µM.
How it was run: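 In this quantitative HTS, cell killing is estimated from loss of ATP-dependent luciferase light. Cells see five compound concentrations over a 48 h exposure.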
CCN1CCc2nc(N)oc2CC1 was tested, and the Potency was “inactive”. In the case of CCn1cc(C(=O)O)c(=O)c2cc3c(cc21)OCO3, the Potency is reported as “inactive”. For CCc1c(C)[nH]c2c1C(=O)C(CN1CCOCC1)CC2 (stereo not drawn), the Potency was “inactive”. For COC(=O)[C@@H](N)Cc1ccc(O)c(O)c1, the Potency was “inactive”. In the case of CCOC(=O)c1cnc2c(cnn2CC)c1NN=C(C)C, the Potency is reported as “inactive”. For Cc1scc2c1N(C(=O)CN1CCN(C)CC1)c1ccccc1NC2=O, the Potency was “inactive”. In the case of CC(C)(C)NCC(O)c1cc(O)cc(O)c1 (stereo not drawn), the Potency is reported as “inactive”. C[N+](C)(C)CCOC(N)=O was tested, and the Potency was “inactive”. NC(=O)c1cn(Cc2c(F)cccc2F)nn1 was tested, and the Potency was “inactive”. With CC(=O)OC(C)C[N+](C)(C)C (stereo not drawn) the Potency was “inactive”. In the case of NC(Cc1ccc(Cl)cc1)C(=O)O (stereo not drawn), the activity change, negative = cytotoxicity is reported as 13.6% [at 0.462 µM] (inactive). In the case of FC(F)(F)c1ccccc1-n1ccnc1, the Potency is reported as “inactive”. In the case of CCCCNc1ccc(C(=O)OCCN(C)C)cc1, the Potency is reported as “inactive”. With O=C(O)CCCCCCCC(=O)O the Potency was “inactive”. CCN(CC)CCNC(=O)c1cc(S(C)(=O)=O)ccc1OC was tested, and the Potency was “inactive”. For O=C(O)CN(CCOCCOCCN(CC(=O)O)CC(=O)O)CC(=O)O, the activity change, negative = cytotoxicity was 11.2% [at 0.462 µM] (inactive). CC(=O)[C@]1(O)Cc2c(O)c3c(c(O)c2[C@@H](O[C@H]2C[C@H](N)[C@H](O)[C@H](C)O2)C1)C(=O)c1ccccc1C3=O was tested, and the Potency was 501 nM (active). With CCN1CCC[C@H]1CNC(=O)c1c(O)c(Cl)cc(Cl)c1OC the Potency was “inactive”. CCCN(CCC)C(=O)C(CCC(=O)O)NC(=O)c1ccccc1 (stereo not drawn) was tested, and the Potency was “inactive”. With C[n+]1cc2c3c(ccc2c2ccc4cc5c(cc4c21)OCO5)OCO3 the Potency was 2000 nM (active). NC(N)=NC(=O)Cc1c(Cl)cccc1Cl was tested, and the Potency was “inactive”. O=C(O)CN(CCN(CC(=O)O)CC(=O)O)CCN(CC(=O)O)CC(=O)O was tested, and the Potency was “inactive”. With CN=C(NC#N)NCCSCc1nc[nH]c1C the Potency was “inactive”. NC/C=C/C(=O)O was tested, and the Potency was “inactive”. For Cc1ccc(/C(=C\CN2CCCC2)c2ccccn2)cc1, the Potency was “inactive”. CCCN(CCC)CCc1cccc2c1CC(=O)N2 was tested, and the Potency was “inactive”. With NC(=O)c1ncn([C@@H]2O[C@H](CO)[C@@H](O)[C@H]2O)c1O the Potency was “inactive”. CC(C)[N+](C)(CCOC(=O)C1c2ccccc2Oc2ccccc21)C(C)C was tested, and the Potency was “inactive”. In the case of O=C(O)CP(=O)(O)O, the Potency is reported as “inactive”. With CCN(CC)CC(=O)Nc1c(C)cccc1C the Potency was “inactive”. NCCCNCCSP(=O)(O)O was tested, and the activity change, negative = cytotoxicity was 4.43% [at 11.6 µM] (inactive). For Brc1c(NC2=NCCN2)ccc2nccnc12, the Potency was “inactive”. In the case of c1ccc2c(c1)CCCC2C1=NCCN1 (stereo not drawn), the Potency is reported as “inactive”.
